Holding throughout (assay): NCI-60 one-dose screen, 48 h (100 = growth as untreated, 0 = no growth, -100 = all killed)
Holding throughout (conditions): 10 µM unless noted

Assay [1] has as its system NCI-H23 lung.
Assay [2] deals with NCI-H226 lung.
Assay [3] relates to NCI-H322M lung.
For assay [4], the system named is HOP-62 NSCLC.
For assay [5], the system named is NCI-H460 lung.
Assay [6] has as its system HOP-92 NSCLC.
Assay [7] concerns NCI-H522 lung.
The subject of assay [8] is A549/ATCC NSCLC.
Assay [9] relates to 786-0 renal.
Assay [10] has as its system COLO 205 colon.

The panel holds about 83,000 compounds, 20% with a hit somewhere; the sample as a whole holds those more often.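 Assay: single dose, 48 h. Readout: percent growth (0 = no net growth; negative = cell death). Active: <10.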 Values without a mark were called inactive. Active and inactive are the calls of the source.

Regarding `CCOC(=O)Cc1cnc(N/N=C(\C)c2cc3ccccc3o2)s1`, the growth is 86.5% in assay [1]; 80.5% in [2]; 93.6% in assay [3]; 68% in [4]; 94.4% in [5]; 86.9% in assay [6]. Besides, the growth was 42% in assay [7], 91.5% in assay [8], 97.3% in [9] and 108% in [10].

As for `NC(=O)C(=O)c1ccccc1NC=O`, the growth in [1] was 92.1%; in [2] it was 97.3%; in assay [3] it was 95.3%; in assay [4], 86.9%; in assay [5], 103%; in assay [6], 83.2%. Besides, the growth in [7] is 88.9%; in assay [8], 99.7%; in assay [9] it was 110%; in assay [10], 118%.

As to `Nc1ncnc2c1N=C(c1ccc(Br)cc1)CC(c1cccc(Nc3ccnc4cc(C(F)(F)F)ccc34)c1)N2` (stereo not given), the growth is 62.7% in assay [1]; 67.3% in assay [2]; 95.6% in assay [3]; 60.1% in assay [4]; 59.1% in assay [5]; 41.4% in assay [6]. Besides, the growth was 74% in assay [7], 55.2% in assay [8], 53.7% in [9] and 54.6% in assay [10].

Turning to `O=C1c2c(c3c4ccccc4[nH]c3c3ccc4ccccc4c23)C(=O)N1CCN1CCNCC1`, the growth was 72.4% in assay [1]; 76% in [2]; 89.2% in assay [3]; 61.3% in assay [4]; -69.2% (active) in assay [5]; 78.3% in assay [6]. For the same molecule, the growth in assay [7] was 66.2%; in assay [8] it was -21% (active); in assay [9] it was 79.7%; in assay [10], 79.1%.

`Nc1n[nH]c2cccc(C#Cc3cccc(C(=O)Nc4cc(C(F)(F)F)cc(C(F)(F)F)c4)c3)c12`: the growth in assay [1] was 73.8%; in assay [2] it was 42.7%; in [3], 96.7%; in assay [4], 93.8%; in [5], 76.5%; in [6] it was 36.9%. Further, the growth in assay [7] was 35.1%; in assay [8] it was 80.4%; in assay [9], 103%; in [10], 81%.

Take `CCN(CC)c1ccc(\C=N/N=C(N)/C(N)=N\N=C/c2ccc(N(CC)CC)cc2)cc1`: the growth in assay [1] was 94.9%; in [2], 103%; in assay [3], 105%; in assay [4], 93.1%; in assay [5] it was 109%; in assay [6], 116%. Besides, the growth in assay [7] was 92.2%; in assay [8], 104%; in assay [9], 113%; in [10], 106%.

Turning to `CC(C)c1ccc(C(=O)Nc2sc3c(c2C(N)=O)CCC(=O)C3)cc1`, the growth in assay [1] is -7.38% (active); in assay [2], 50.9%; in assay [3] it was 69.4%; in assay [4] it was 26.2%; in [5], 1.37% (active); in assay [6] it was -32% (active). Also, the growth in assay [7] is -55.8% (active); in [8], 16.8%; in [9], 19.7%; in assay [10], -43.6% (active).

For the molecule `CCCn1cc2c(=O)nc3sc(Cc4ccccc4)c(C)n3c2n1`, the growth in [1] is 103%; in assay [2], 107%; in assay [3], 98.5%; in assay [4], 102%; in [5] it was 101%; in [6] it was 88.4%. The growth is 75% in assay [7], 83.5% in [8], 99.1% in assay [9] and 109% in [10].

For `COc1cc(C2CC(c3ccc(Nc4nc(Nc5ccc(Cl)cc5)nc(Nc5ccc(Cl)cc5)n4)cc3)=NN2C(C)=O)cc(OC)c1OC` (stereo not given), the growth in [1] is 83.3%; in assay [2] it was 104%; in [3] it was 106%; in [4], 105%; in assay [5], 106%; in assay [6], -3.51% (active). Besides, the growth was 86.8% in assay [7], 91.1% in assay [8], 90.6% in assay [9] and 97.9% in assay [10].

Regarding `CCC1=C[C@@H]2C[C@]3(C(=O)OC)c4[nH]c5ccccc5c4CC[N@+](CC(=O)Nc4cc5c(cc4OC)N(C)[C@H]4[C@@](O)(C(=O)OC)[C@H](OC(C)=O)[C@]6(CC)C=CCN7CC[C@]54[C@@H]76)(C2)[C@H]13`, the growth in assay [1] is 104%; in assay [2], 98.7%; in [3], 102%; in assay [4] it was 99.5%; in assay [5], 109%; in [6], 88%. Also, the growth was 92.4% in [7], 100% in assay [8], 99.1% in assay [9] and 104% in assay [10].

Regarding `COc1c(B(O)O)cccc1-c1nc2c(F)cc3[nH]ncc3c2c2c1CCCC2`, the growth in [1] was -11.1% (active); in assay [2] it was 9.55% (active); in [3], 7.84% (active); in [4] it was 9.83% (active); in assay [5], 4.81% (active); in [6], 14.4%. Further, the growth in assay [7] is 1.23% (active); in assay [8], 12.2%; in [9], 0.342% (active); in assay [10], -20.2% (active).

Turning to `O=C(CSc1nc2ccc([N+](=O)[O-])cc2[nH]1)Nc1ccc([N+](=O)[O-])cc1`, the growth in assay [1] was 0.139% (active); in assay [2], 6.55% (active); in [3], 43.9%; in [4] it was 36.2%; in assay [5], 15.4%; in [6], -26.8% (active). The growth is -3.09% (active) in [7], 24.4% in assay [8], 24.1% in [9] and 21.4% in assay [10].

For the molecule `O=C(c1ccccc1)c1ccc(C2CCCCC2)cc1`, the growth was 95% in assay [1]; 92.4% in [2]; 99.7% in assay [3]; 98.5% in [4]; 97% in assay [5]; 76.2% in assay [6]. Further, the growth in assay [7] is 88.9%; in [8] it was 98%; in assay [9], 90.1%; in [10], 101%.

Turning to `CC(=O)/C(=C\c1c(-c2ccccc2)[nH]c2ccccc12)S(C)(=O)=O`, the growth in [1] is 33.7%; in assay [2] it was 69.1%; in [3], 58.2%; in assay [4] it was 50.5%; in assay [5], 4.15% (active); in assay [6], 42%. Moreover, the growth was 29.6% in [7], 42.8% in [8], 22.8% in assay [9] and 21.2% in assay [10].

These data come from PubChem BioAssay (NCI).
